FBA Mtb inh: Mtb FBA enzyme inhibitors, primary screen, biochemical, fluorescence, strain H37Rv. Fructose-bisphosphate aldolase (Mycobacterium tuberculosis (strain ATCC 25618 / H37Rv)), …. purified M. tuberculosis FBA, fluorescence read-out. inhibition, % at 1 µM. 360,000 tested, 2.3% active; in the data active means inhibition above about 27%;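 further: 0% = vehicle and 100% = reference inhibitor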
GDH-TPI counter: GDH-TPI coupling enzyme inhibitors, primary screen, artefact control for M. tuberculosis FBA inhibitor project, biochemical, absorbance, full deck; 360,000 tested, 1.2% active; GDH-TPI coupled enzyme counterscreen, NADH absorbance; inhibition, % at 4.8 µM; in the data active means inhibition above about 30%;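 further: 0% = DMSO wells and 100% = wells lacking the enzyme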
Mtb UGM inh: M. tuberculosis UGM enzyme inhibitors, primary screen, biochemical, fluorescence polarization, single point. purified UGM, fluorescence polarization probe displacement. 320,000 tested, 0.06% active. AID 504406, 2011. UDP-galactopyranose mutase (Mycobacterium tuberculosis (strain ATCC 25618 / H37Rv)), …. inhibition, % at 10 µM; in the data active means inhibition above about 10%, passing the limit was not always enough
Mtb betalactam: beta-lactam sensitization of Mtb H37Rv, H37Rv; M. tuberculosis H37Rv growth with meropenem, percent inhibition; inhibition, % at 25 µM; 330,000 tested, 0.27% active; AID 434955, 2010; call rule not given here;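 further: growth measured after seven days incubation then overnight dye step; 0% = bacteria only wells and 100% = bacteria with antibiotic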
Rv3671c protease: Rv3671c serine protease inhibitors, primary screen, biochemical, fluorescence polarization, M. tuberculosis H37Rv; P9WHR9; inhibition, % at 5.96 µM; 320,000 tested, 0.048% active; in the data active means inhibition above about 38%;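 further: extracellular domain of Rv3671c used as enzyme; 0% = enzyme with DMSO and 100% = no enzyme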
Target sequence (P9WHR9 whole entry, looked up, the tested form may be a part): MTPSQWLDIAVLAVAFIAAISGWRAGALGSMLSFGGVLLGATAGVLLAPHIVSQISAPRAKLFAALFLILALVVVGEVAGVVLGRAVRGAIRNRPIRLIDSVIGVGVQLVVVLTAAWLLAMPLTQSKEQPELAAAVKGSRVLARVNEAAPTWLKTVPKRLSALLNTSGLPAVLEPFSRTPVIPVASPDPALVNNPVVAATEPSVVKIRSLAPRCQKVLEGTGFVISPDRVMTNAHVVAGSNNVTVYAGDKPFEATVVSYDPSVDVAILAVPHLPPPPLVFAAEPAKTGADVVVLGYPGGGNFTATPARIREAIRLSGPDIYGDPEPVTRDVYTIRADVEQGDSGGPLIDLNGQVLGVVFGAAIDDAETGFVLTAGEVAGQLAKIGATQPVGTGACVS
Starred values were filed as active, the others as inactive; / = no result given; + = active, no number. An excerpt weighted towards active compounds, which were near 3.5% of everything screened.

SMILES | FBA Mtb inh | GDH-TPI counter | Mtb UGM inh | Mtb betalactam | Rv3671c protease
Cn1c(CNC(=O)CCNC(=O)c2cccc(Br)c2)cc(=O)n(C)c1=O | 0 | 16 | -3 | 10 | -3
Cc1cccc2c(C(=O)O)c3c(nc12)CCCCC3 | 1 | 3 | 2 | -11 | -1
Cc1ccsc1C=Nc1ccc(O)cc1 | 4 | 11 | 1 | -5 | -22
CCCCCCCC(=O)N1CCN(c2cc3c(cc2F)c(=O)c(C(=O)O)cn3CC)CC1 | 4 | 4 | -1 | 47 | /
COc1cccc(-c2sc3ccccc3c2-c2ccc(OCCN(C)C)cc2)c1 | 0 | 2 | 0 | 100 | 0
CCc1cccc(CC)c1NC(=O)COC(=O)CCc1cc(OC)c(OC)c(OC)c1 | 1 | 3 | / | -1 | -9
CNc1cncc(-c2cccc(O)c2)n1 | 200* | 25 | / | / | /
CC1(C)CC(=O)c2sc(NC(=O)C3CC3)nc2C1 | -1 | 12 | 1 | -5 | 8
CCCc1cc(C(=O)N2CCCC(Cc3ccccc3C)(C(=O)OCC)C2)no1 (stereo not drawn) | 1 | -5 | 0 | 7 | -3
CN1/C(=C/C(=O)COC(=O)C2COc3ccccc3O2)C(C)(C)c2ccccc21 (stereo not drawn) | 3 | 32* | / | / | /
BrC(/C=C\c1ccccc1)=N/Nc1nc(N2CCOCC2)nc(N2CCOCC2)n1 | -3 | 45* | -1 | 45 | -3
O=C(N/N=C/c1ccc(Br)s1)c1ccc([N+](=O)[O-])cc1 | -3 | 3 | 6 | 2 | 1
O=C(NCc1ccc(F)cc1)c1cnc2sccn2c1=O | 9 | 27 | 0 | -5 | 4
O=C(O)c1ccc(NCCc2ccc(Cl)cc2)c([N+](=O)[O-])c1 | -6 | 3 | -1 | -2 | -2
Nc1ccc(-c2nc3ccc(N)cc3s2)cc1 | + | 47* | -1 | 16 | -6
CSc1nc2nc(C(F)(F)F)cc(-c3ccccc3)n2n1 | 34* | 24 | 1 | -6 | -7
CCCCC(C)Sc1nc2c([nH]1)c(=S)n(C)c(=O)n2C (stereo not drawn) | -3 | 31* | / | / | /
CCC(C)n1c(=N)c(C#N)cc2c(=O)n3ccccc3nc21 (stereo not drawn) | 16 | -2 | -2 | -6 | -8
CNC(=O)/C(C#N)=C/c1c(N2CC(C)OC(C)C2)nc2ccccn2c1=O (stereo not drawn) | 124* | 12 | 0 | -6 | -9
NC(=O)N=Nc1c(O)[nH]c2ccc([N+](=O)[O-])cc12 | -3 | 31* | 4 | -6 | -4
COc1cccc(Oc2ccc(S(=O)(=O)N3CCCC3)cc2[N+](=O)[O-])c1 | -2 | 6 | 1 | 9 | -6
COc1cc(NC(=O)CCl)ccc(=O)c1 | 3 | 42* | / | / | /
COCCOC(=O)c1c(N)n(Cc2ccccc2)c2nc3ccccc3nc12 | + | 6 | -1 | 6 | -1
COc1ccc(-c2nnc(NC(=O)c3ccco3)s2)cc1 | 1 | 45* | 0 | 8 | -6
COc1ccc2[nH]c3c(c2c1)CCn1c-3nc2ccccc2c1=O | 16 | 59* | 1 | -1 | -16
SMILES | FBA Mtb inh | GDH-TPI counter | Mtb UGM inh | Mtb betalactam | Rv3671c protease
Cc1cc2n(c(=O)c1C#N)CCCN2c1ccccc1 | 4 | 58* | 0 | 5 | 3
O=C1CCC/C1=C/Nc1cccc(F)c1 | -1 | 35* | 3 | 7 | 4
CC(=C/c1ccccc1)/C=N/NC(=O)c1cccs1 | -3 | 29 | 1 | 8 | -7
COc1ccccc1C=NNc1nc(C)cc(=O)[nH]1 | 0 | 37* | / | / | /
Nc1cccc(-c2nc3ccc(N)cc3s2)c1 | 164* | 23 | -2 | 37 | -1
COc1ccc(/C=C/C(=O)NC(=S)NNC(=O)Cc2cccs2)cc1OC | 6 | 38* | 1 | 1 | -6
CN(Cc1ccco1)C(=O)c1ccc(S(=O)(=O)N2CCCCCC2)cc1 | 2 | -6 | -1 | -8 | 7
Cc1ccc(NC(=O)COC(=O)CNC(=O)c2cccs2)cc1S(=O)(=O)N1CCOCC1 | -2 | -6 | / | / | /
CCOC(=O)c1c(-n2c(C)cc(C=C3C(=O)NC(=S)NC3=O)c2C)sc2c1CCCC2 | 3 | 32* | 3 | 2 | -12
C=C(C)Cn1cnc2cc(C)c(C)cc21 | 6 | 6 | -3 | -5 | -2
COc1cccc(-c2nnc(NC(=O)c3cccs3)s2)c1 | 2 | 35* | 1 | -6 | -22
CCCCNc1c(-c2ccc(OC)c(Sc3ccc(OC)cc3)c2)nc2cnccn12 | 20 | 5 | -3 | 60 | -4
O=C(N/N=C\c1ccc2c(c1)OCO2)c1ccco1 | 4 | 43* | 2 | 2 | -1
CC1(C)CC(=O)C2=C(C1)c1c(ccc3ccccc13)NC2c1ccc(C(=O)O)cc1 (stereo not drawn) | + | 6 | -2 | 10 | -1
Cn1c(=O)[nH]c(NCCc2ccc(O)cc2)c([N+](=O)[O-])c1=O | -2 | 26 | -1 | -9 | -8
Nc1cc(S(=O)(=O)C(F)(F)F)ccc1C(=O)O | 1 | 14 | 0 | -13 | -4
N=c1c(S(=O)(=O)c2ccc(Cl)cc2)cc2c(=O)n3ccccc3nc2n1C1CCCCC1 | -3 | 6 | 4 | 5 | 1
O=C(CN1CCN(Cc2ccccc2)CC1)N/N=C/C=C/c1ccco1 | 0 | 33* | 0 | 44 | 5
Nc1ccc2oc(-c3ccc4nc[nH]c4c3)nc2c1 | 6 | 31* | 4 | -4 | 5
CCCOC(=O)c1c(N)n(Cc2cccs2)c2nc3ccccc3nc12 | 173* | 11 | -1 | 14 | -8
Cc1cc(/C=C(\C#N)C(=O)Nc2ccc(F)cc2)c(C)n1-c1ccc(N2CCOCC2)c([N+](=O)[O-])c1 | 0 | 7 | 2 | 47 | 4
Fc1ccc(NC(=S)Nc2cccc3ccccc23)cc1 | 19 | 5 | 2 | 3 | -7
Oc1cccc(Nc2nc(O)c(/C=C3\C=Nc4ccccc43)s2)c1 | 5 | 41* | 2 | -1 | -28
CCn1c(O)c(/C=N/NC(=O)c2ccccc2)c(=O)[nH]c1=S | 8 | 32* | -1 | 38 | 1
COc1ccc(CN2CCCC(C(=O)c3ccc4c(c3)OCO4)C2)c(F)c1 (stereo not drawn) | 1 | 4 | 0 | 0 | -7
COCCNC(=O)CCc1c(C)nc2nc(-c3cc(OC)cc(OC)c3)nn2c1C | -3 | 0 | -1 | 0 | -7
CC(C)NC(=S)N(C)C1(c2ccccc2Cl)CCCCC1=O (stereo not drawn) | 0 | -5 | -7 | 0 | -19

High-throughput results from PubChem.
